Measurements reported in the supplement of paper PMC11172423.
Unmarked numbers belong to inactive results.

Key:
[1] = system: Falciformispora senegalensis CBS197.79; experiment: growth relative to untreated control; higher = less inhibition, active = 20 or less
Method in brief: (§1)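 Growth was expressed as metabolic activity relative to the untreated growth control, with both corrected using a blank of medium plus dye. Hyphal fragments of M. mycetomatis MM55 or F. senegalensis CBS197.79 were suspended to 68–72% transmission at 660 nm in colourless RPMI 1640 containing L-glutamine and MOPS. In 96-well plates they were exposed to compound at 100 or 25 µM for 7 days at 37 °C, and viability was read with MTS (2 h, 490 nm) or resazurin (600 nm).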

[2] = system: Madurella mycetomatis MM55; experiment: as above
Method in brief: as §1

SMILES | growth ([1]; 25 µM) | growth ([1]; 100 µM) | growth ([2]; 25 µM) | growth ([2]; 100 µM)
COc1cc(OC)c2c(O)nc(-c3cc(C)c(OCCO)c(C)c3)nc2c1 | 103% | 97.6% | 103% | 72.7%
Cc1noc(C2CN(C(=O)c3ccc(Nc4nccc(-c5ccc(Cl)cc5)n4)cc3)C2)n1 | 73.8% | 99.2% | 122% | 73.7%
Nc1nc(S)c2[nH]cnc2n1 | 106% | 103% | 71.8% | 92.8%
CC[C@H](C)[C@H]1O[C@]2(CC[C@@H]1C)C[C@@H]1C[C@@H](C/C=C(\C)[C@@H](O[C@H]3C[C@H](OC)[C@@H](O[C@H]4C[C@H](OC)[C@@H](O)[C@H](C)O4)[C@H](C)O3)[C@@H](C)/C=C/C=C3\CO[C@@H]4[C@H](O)C(C)=C[C@@H](C(=O)O1)[C@]34O)O2 | 90.2% | 91.2% | 95.8% | 112%
Clc1ccc2c(N3CCN(CCCN4CCN(c5ccnc6cc(Cl)ccc56)CC4)CC3)ccnc2c1 | 104% | 101% | 95.9% | 86.7%
CNCc1[cH-]ccc1CNc1ccnc2cc(Cl)ccc12.[Fe+2].c1cc[cH-]c1 | 10.2% (active) | 14.6% (active) | 2.78% (active) | 2.49% (active)
O=C(c1ccc(Nc2nccc(-c3cc(Cl)cc(C(F)(F)F)c3)n2)cc1)N1CC(O)C1 | 88.9% | 93.2% | 110% | 85.6%
O=S(=O)(NCC1(O)CCOc2ccccc21)c1ccccc1F (stereo not drawn) | 85.9% | 113% | 101% | 102%
COc1ccc2cc1Oc1ccc(cc1)C[C@H]1c3cc(c(OC)cc3CCN1C)Oc1c(O)c(OC)cc3c1[C@@H](C2)N(C)CC3 | 100% | 19.7% (active) | 5.48% (active) | 5.12% (active)
COc1cccc(OC2CCN(C(=O)c3cc(C(C)(C)C)nn3Cc3ccccc3)CC2)c1 | 82.9% | 93.8% | 87.4% | 118%
N#Cc1cccc(C(=O)NC2CCN(c3ccnc(Nc4ccc(F)cc4)n3)C2)c1 (stereo not drawn) | 89.5% | 88.1% | 84.1% | 85.8%
CN(C)C[C]1[CH][CH][CH][C]1CNc1ccnc2cc(Cl)ccc12.[CH]1[CH][CH][CH][CH]1.[Fe] | 59.2% | 58% | 33.7% | 39.8%
Nc1nc(NC2CC2)c2ncn([C@H]3C=C[C@@H](CO)C3)c2n1 | 94.3% | 107% | 97% | 83.8%
CC(C)n1ncc2c(C(=O)N3CCCc4ccccc43)cc(-c3ccccc3)nc21 | 82.5% | 89.8% | 71.5% | 59.8%
O=C(c1ccc(Nc2nccc(-c3ccc(C(F)(F)F)c(Cl)c3)n2)cc1)N1CC(O)C1 | 97.7% | 106% | 103% | 131%
N#Cc1ccc(-c2ccc3nc(Oc4ccc(C(F)(F)F)cn4)cn3c2)nc1 | 101% | 109% | 32.3% | 82.2%
CC(C)(C)NC(=O)[C@@H]1CN(Cc2cccnc2)CCN1C[C@@H](O)C[C@@H](Cc1ccccc1)C(=O)N[C@H]1c2ccccc2C[C@H]1O | 105% | 103% | 113% | 90.8%
Cc1cc(Cl)ccc1NC(=S)N(C)C | 98.6% | 88.2% | 106% | 147%
CO[C@@H]1[C@H](N(C)C(=O)c2ccccc2)C[C@H]2O[C@]1(C)n1c3ccccc3c3c4c(c5c6ccccc6n2c5c31)C(=O)NC4 | 113% | 89.5% | 77.9% | 87.3%
C[C@@H]1[C@@H](NC(=O)c2cn3cc(Cl)ccc3n2)C[C@H]2C[C@@H]1C2(C)C | 95.5% | 102% | 69.5% | 7.3% (active)
C[C@H](NC(=O)c1cc2c(F)cccc2[nH]1)c1ccccc1 | 84.1% | 68.4% | 20.7% | 7.43% (active)
COc1cc2nccc(Oc3ccc(NC(=O)C4(C(=O)Nc5ccc(F)cc5)CC4)cc3)c2cc1OC | 83.6% | 98.4% | 99.9% | 79.9%
Cc1ccccc1-c1noc(-c2ccccc2)n1 | 92.9% | 86.5% | 93.4% | 60.5%
CCOC(=O)N1CCC(=C2c3ccc(Cl)cc3CCc3cccnc32)CC1 | 106% | 104% | 54.3% | 6.05% (active)

SMILES | growth ([1]; 25 µM) | growth ([1]; 100 µM) | growth ([2]; 25 µM) | growth ([2]; 100 µM)
CC(C)C[C@H](NC(=O)[C@@H](NC(=O)c1cccc(-c2ccccc2)n1)[C@@H](C)O)B(O)O | 102% | 99% | 99.4% | 88.5%
OC(Cn1cncn1)(Cn1cncn1)c1ccc(F)cc1F | 106% | 105% | 76% | 4.95% (active)
CN(C)c1cc(NC(=O)CNC(C)(C)C)c(O)c2c1C[C@H]1C[C@H]3[C@H](N(C)C)C(O)=C(C(N)=O)C(=O)[C@@]3(O)C(O)=C1C2=O | 104% | 107% | 69.1% | 104%
OC[C@H]1NC[C@H](O)[C@@H](O)[C@H]1O | 94.7% | 100% | 101% | 91.1%
CCc1ccc2c(c1O)CCN(C)C2Cc1ccccc1Cl (stereo not drawn) | 78.3% | 27.8% | 21.4% | 6.23% (active)
S=C(NCc1ccc2c(c1)OCO2)N1CCN(c2ncnc3c2oc2ccccc23)CC1 | 113% | 106% | 73.4% | 77.9%
CCOc1ccc(-c2ccnc(Nc3cncc(OC)c3)n2)cc1C#N | 100% | 86.8% | 88.5% | 68.7%
CC(N)CCn1c(Nc2cc(Cl)cc(C(F)(F)F)c2)nc2cnc(NC(C)(C)C)nc21 (stereo not drawn) | 19.4% (active) | 12.8% (active) | 6.25% (active) | 5.86% (active)
C[C@H](NC(=O)c1cc2ccc(Cl)cc2n1C)c1ccccc1 | 93.6% | 81.7% | 99.6% | 81.1%
CCCCCCO[C@@H](C)c1cccc(-c2csc(NC(=O)c3cc(Cl)c(/C=C(\C)C(=O)O)c(Cl)c3)n2)c1OC | 80% | 105% | 81% | 85.9%
Cc1ncc([N+](=O)[O-])n1CC(C)O (stereo not drawn) | 93.4% | 100% | 120% | 128%
Cc1nc2ccccn2c1C1(O)C(=O)Nc2c(Cl)cc(Cl)cc21 (stereo not drawn) | 101% | 118% | 99.3% | 111%
CC(=O)[C@@]1(O)CC[C@H]2[C@H]3CCC4=CC(=O)CC[C@@]4(C)[C@H]3CC[C@@]21C | 92.2% | 106% | 80.2% | 83.8%
CC(C)(C)NCc1cc(Nc2ccnc3cc(Cl)ccc23)c2c(c1O)CCCC2 | 106% | 101% | 113% | 95.1%
COc1ccc(-c2ccc3c(-c4ccc(F)cc4)cnc(N)c3c2)cn1 | 94.3% | 75.2% | 88.1% | 38.6%
Nc1nc(Nc2ccc3c(c2)CC[C@@H](N2CCCC2)CC3)nn1-c1cc2c(nn1)-c1ccccc1CCC2 | -3.21% (active) | 5.2% (active) | 4.07% (active) | 4.45% (active)
C=CC(=O)Nc1cc(Nc2nccc(-c3cn(C)c4ccccc34)n2)c(OC)cc1N(C)CCN(C)C | 7.88% (active) | 12.6% (active) | 3.84% (active) | 2.43% (active)
COc1c(C)c2c(c(O)c1C/C=C(\C)CCC(=O)O)C(=O)OC2 | 102% | 107% | 88% | 94.6%
Cc1ccc(Cl)cc1NC(=O)c1c(-c2ccccc2Cl)noc1C | 79.7% | 80.1% | 32.8% | 131%
C[C@@H](c1nc(-c2ccc(C#N)cc2)cs1)[C@](O)(Cn1cncn1)c1ccc(F)cc1F | 49.9% | 52.3% | 3.04% (active) | 5.78% (active)
CCCC(CCC)C(=O)O | 112% | 106% | 76% | 79.4%
CN(C)CCOc1ccc(/C(=C(/CCCl)c2ccccc2)c2ccccc2)cc1 | 0% (active) | 0% (active) | 7.23% (active) | 6.66% (active)
CC(C)C(=O)OCC(=O)[C@@]12OC(C3CCCCC3)O[C@@H]1C[C@H]1[C@@H]3CCC4=CC(=O)C=C[C@]4(C)[C@H]3[C@@H](O)C[C@@]12C (stereo partly drawn) | 109% | 105% | 75.3% | 90.7%
